From PubChem BioAssay (NCATS)
Values joined by “and” are separate entries in the source; they are usually repeats but may differ in a detail not shown here. Equal entries are not always repeated. Records with an inconclusive call do not appear. Entries that show only a call come without a potency. Active and inactive are the calls of the source. Unless noted, calls come from the whole dose curve; as a rule, active = well fitted curve in the direction sought with a large enough effect; inconclusive = small, poorly fitted or top-dose-only effect, or another doubt; inactive = no such curve, though single readings can be large; an effect the other way counts as inactive or inconclusive. Peptide text beside a SMILES is read from it.

Tests used:
[1] = qHTS for Inhibitors of Cell Surface uPA Generation: Validation Assay (AID 493164);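 note: RAW 264.7 macrophage cells exposed to compound for 18 h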
In short: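 Compounds are titrated over seven points (2.45 nM–38.3 uM final) onto pre-plated RAW 264.7 cells and incubated for 18 h. Retained intracellular ATP, measured with ATP-Lite, indicates blocked lethal factor entry.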

[2] = target: Galactokinase (Homo sapiens) (UniProt P51570); assay: qHTS Validation Assay for Inhibitors of Human Galactokinase (GALK) (AID 493189)
In short: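 GALK (5 nM) with 35 uM ATP and 100 uM galactose in HEPES pH 8.0 with MgCl2, NaCl, DTT and BSA. Reaction ran 1 h at room temperature. Residual ATP read by Kinase-Glo Plus luminescence.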

[3] = Validation screen for small molecules that induce DNA re-replication in SW480 colon adenocarcinoma cells (AID 504364)
In short: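 Read-out: total Hoechst intensity of nuclei by fluorescence scanning imager; hits raise the fraction of nuclei with elevated DNA content. Cells received compound for 48 hr at 37 C before a 40 min stain.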

[4] = target: phosphoglycerate mutase (Leishmania major) (UniProt Q4Q090); assay: qHTS Validation Assay to Find Inhibitors of Phosphoglycerate Mutase (AID 504548); settings: Potency: inhibition qHTS; note: series mostly up to about 58 µM
In short: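 Luminescent end-point read-out via Kinase-GloPlus after a 10-minute development. Reaction: 1.25nM Leishmania major PGAM with substrate and compound, 45 minutes at room temperature in TEA buffer (pH 7.6) with MgCl2 and Tween-20.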

[5] = target: DNA dC->dU-editing enzyme APOBEC-3G (Homo sapiens) (UniProt Q9HC16); assay: qHTS for inhibitors of Vif-A3G interactions: Validation (AID 588379)
Chain of DNA dC->dU-editing enzyme APOBEC-3G (Homo sapiens) (Q9HC16 whole entry, looked up): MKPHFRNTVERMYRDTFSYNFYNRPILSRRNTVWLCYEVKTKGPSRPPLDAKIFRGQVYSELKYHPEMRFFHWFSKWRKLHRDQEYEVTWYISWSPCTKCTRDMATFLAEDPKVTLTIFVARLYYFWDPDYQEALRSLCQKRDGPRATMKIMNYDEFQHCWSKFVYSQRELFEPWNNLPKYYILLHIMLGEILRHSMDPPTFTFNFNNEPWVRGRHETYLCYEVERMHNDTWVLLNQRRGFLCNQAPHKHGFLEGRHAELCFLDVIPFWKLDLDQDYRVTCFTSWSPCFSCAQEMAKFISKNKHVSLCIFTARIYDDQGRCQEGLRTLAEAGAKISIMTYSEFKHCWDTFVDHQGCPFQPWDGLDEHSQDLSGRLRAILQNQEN
In short: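 Yellow fluorescence (Ex 488, Em 500-530) of Vif-coexpressing HeLa A3G-eYFP cells, scanned by Acumen cytometer, reports blocked A3G degradation. Cells plated at 700/well overnight at 37 deg C before compound addition, then a further overnight compound incubation at 37 deg C.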

[6] = target: Peptidyl-prolyl cis-trans isomerase NIMA-interacting 1 (Homo sapiens) (UniProt Q13526); assay: qHTS Validation Assay to Find Inhibitors of Pin1 (AID 504536; active = well fitted inhibition curve with a large enough effect in the polarisation, with a control signal flat, not every such curve was filed as active; the % refers to the polarisation)
In short: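 Fluorescence polarization competition: compounds (titration) displace HiFluor-488-labeled Pin1-1b peptide from Pin1 (0.3 uM final) in pH 7.5 HEPES buffer with DTT, 10 min at room temperature; %Activity normalized to no-enzyme wells, curves fitted.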

[7] = qHTS for Inhibitors of ATXN expression: Validation of Cytotoxic Assay (AID 588349)
In short: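 Cytotoxicity counter-screen: HEK293 cells exposed to compound titrations, 72 hr, 37 degrees C. Read-out is intracellular ATP (CellTiter Glo luminescence) as a viability measure.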

[8] = target: Ubiquitin carboxyl-terminal hydrolase 1 (Homo sapiens) (UniProt O94782); assay: Inhibitors of USP1/UAF1: Pilot qHTS (AID 504865);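 note: rhodamine fluorescence freed from ubiquitin-rhodamine substrate followed over time; top concentration of the series differs between compounds; nearly all actives have a fitted effect of over 35% in size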
Chain of Ubiquitin carboxyl-terminal hydrolase 1 (Homo sapiens) (O94782 whole entry, looked up): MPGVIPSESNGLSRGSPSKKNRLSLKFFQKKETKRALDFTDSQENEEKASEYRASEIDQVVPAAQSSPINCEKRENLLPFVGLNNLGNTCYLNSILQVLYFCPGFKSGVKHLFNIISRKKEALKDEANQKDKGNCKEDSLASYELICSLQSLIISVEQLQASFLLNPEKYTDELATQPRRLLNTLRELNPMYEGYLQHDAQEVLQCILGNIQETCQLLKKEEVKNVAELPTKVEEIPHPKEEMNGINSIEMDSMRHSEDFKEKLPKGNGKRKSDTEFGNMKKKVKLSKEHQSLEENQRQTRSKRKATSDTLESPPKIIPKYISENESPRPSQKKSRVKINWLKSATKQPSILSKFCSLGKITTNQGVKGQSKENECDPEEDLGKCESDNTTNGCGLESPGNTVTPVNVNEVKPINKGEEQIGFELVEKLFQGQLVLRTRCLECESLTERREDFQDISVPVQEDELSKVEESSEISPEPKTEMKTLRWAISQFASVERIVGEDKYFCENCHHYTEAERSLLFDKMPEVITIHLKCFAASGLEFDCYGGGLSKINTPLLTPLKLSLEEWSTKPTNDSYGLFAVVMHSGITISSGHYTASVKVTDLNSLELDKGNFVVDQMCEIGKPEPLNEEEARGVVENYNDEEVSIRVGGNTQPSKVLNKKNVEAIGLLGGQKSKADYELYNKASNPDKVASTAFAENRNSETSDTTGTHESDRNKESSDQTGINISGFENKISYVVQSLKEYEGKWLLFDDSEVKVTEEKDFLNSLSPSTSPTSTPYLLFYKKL
In short: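 USP1/UAF1 complex at 1 nM preincubated 15 min at room temperature with compound, then Ub-Rho substrate added at 150 nM final. Fluorescence (480/540 nm) read kinetically in 50 mM HEPES pH 7.8, 0.5 mM EDTA, 1 mM TCEP, 0.1 mg/ml BSA, 0.01% Tween-20.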

[9] = target: Bile acid receptor (Homo sapiens) (UniProt Q96RI1); assay: qHTS assay for small molecule antagonists of farnesoid X receptor signaling (AID 588526; calls by dose curve)
Chain of Bile acid receptor (Homo sapiens) (Q96RI1 whole entry, looked up): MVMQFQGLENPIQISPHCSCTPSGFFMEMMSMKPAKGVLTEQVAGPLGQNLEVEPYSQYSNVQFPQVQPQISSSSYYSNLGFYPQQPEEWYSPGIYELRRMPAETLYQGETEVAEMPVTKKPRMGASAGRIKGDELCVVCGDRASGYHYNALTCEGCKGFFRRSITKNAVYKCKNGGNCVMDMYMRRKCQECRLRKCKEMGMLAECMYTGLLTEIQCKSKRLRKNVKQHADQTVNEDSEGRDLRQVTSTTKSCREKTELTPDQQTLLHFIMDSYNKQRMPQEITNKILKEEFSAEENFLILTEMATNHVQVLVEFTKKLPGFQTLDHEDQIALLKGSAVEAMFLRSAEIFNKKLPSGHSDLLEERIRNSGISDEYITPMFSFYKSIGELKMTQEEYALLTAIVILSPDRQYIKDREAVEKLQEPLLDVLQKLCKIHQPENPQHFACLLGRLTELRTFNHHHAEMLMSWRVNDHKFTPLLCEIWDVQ
In short: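 Antagonist mode: titrated compounds tested against chenodeoxycholic acid stimulation (normalized to 50 uM CDCA and DMSO) in GeneBLAzer HEK293T cells for 16 h. Beta-lactamase read by CCF4 fluorescence; IC50 from Hill fits.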

[10] = target: Glucocorticoid receptor (Homo sapiens) (UniProt P04150); assay: qHTS assay for small molecule agonists of glucocorticoid receptor signaling (AID 588532; active = well fitted curve in the direction sought with a large enough effect in the signal ratio, with a control signal flat; the % refers to the signal ratio); settings: HeLa MMTV-bla, beta-lactamase ratio, agonist, 18 h; stronger effect = higher value; percent of dexamethasone control, DMSO zero
Chain of Glucocorticoid receptor (Homo sapiens) (P04150 whole entry, looked up): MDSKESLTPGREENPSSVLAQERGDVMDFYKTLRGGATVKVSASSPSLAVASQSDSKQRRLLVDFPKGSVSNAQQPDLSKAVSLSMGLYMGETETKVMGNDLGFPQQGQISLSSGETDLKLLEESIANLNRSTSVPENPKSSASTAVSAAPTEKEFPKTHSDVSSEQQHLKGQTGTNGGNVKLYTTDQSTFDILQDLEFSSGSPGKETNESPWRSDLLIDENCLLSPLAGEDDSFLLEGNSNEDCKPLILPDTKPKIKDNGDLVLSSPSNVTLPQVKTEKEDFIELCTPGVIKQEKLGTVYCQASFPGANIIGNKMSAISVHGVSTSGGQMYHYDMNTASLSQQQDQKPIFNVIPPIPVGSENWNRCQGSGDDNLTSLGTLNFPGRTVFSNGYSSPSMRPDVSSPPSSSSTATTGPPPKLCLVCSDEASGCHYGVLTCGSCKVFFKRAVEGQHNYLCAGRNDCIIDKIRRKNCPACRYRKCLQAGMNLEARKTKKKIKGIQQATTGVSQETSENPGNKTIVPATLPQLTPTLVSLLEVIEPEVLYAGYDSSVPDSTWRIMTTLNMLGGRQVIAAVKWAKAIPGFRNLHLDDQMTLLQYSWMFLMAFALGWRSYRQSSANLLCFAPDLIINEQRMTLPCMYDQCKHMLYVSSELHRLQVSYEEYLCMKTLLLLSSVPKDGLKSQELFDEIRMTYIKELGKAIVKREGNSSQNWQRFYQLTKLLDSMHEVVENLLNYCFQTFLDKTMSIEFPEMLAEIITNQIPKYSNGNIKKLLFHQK
In short: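 MMTV-bla HeLa beta-lactamase reporter cells in 1% charcoal/dextran FBS medium, compounds up to 92 uM for 18 h at 37 C, CCF4 readout; normalized to 0.1 uM dexamethasone (100%), EC50 and efficacy from Hill fits.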

[11] = target: Glucocorticoid receptor (Homo sapiens) (UniProt P04150); assay: qHTS assay for small molecule antagonists of glucocorticoid receptor signaling (AID 588533; active = well fitted inhibition curve with a large enough effect in the signal ratio, with a control signal flat, not every such curve was filed as active; the % refers to the signal ratio;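 note: cells stimulated with 2 nM dexamethasone as agonist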)
In short: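 Antagonist-mode qHTS: compound titrations added to GRE-bla HeLa cells, then dexamethasone 2 nM final; 18 h, 37 C. CCF4 FRET fluorescence normalized to dexamethasone and DMSO; IC50 from Hill fit.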

[12] = target: Androgen receptor (Homo sapiens) (UniProt P10275); assay: qHTS assay for small molecule agonists of androgen receptor signaling (AID 588515; active = well fitted curve in the direction sought with a large enough effect in the signal ratio, with a control signal flat; the % refers to the signal ratio); settings: AR-UAS-bla HEK293, beta-lactamase ratio, agonist 16 h; stronger effect = higher value
Chain of Androgen receptor (Homo sapiens) (P10275 whole entry, looked up): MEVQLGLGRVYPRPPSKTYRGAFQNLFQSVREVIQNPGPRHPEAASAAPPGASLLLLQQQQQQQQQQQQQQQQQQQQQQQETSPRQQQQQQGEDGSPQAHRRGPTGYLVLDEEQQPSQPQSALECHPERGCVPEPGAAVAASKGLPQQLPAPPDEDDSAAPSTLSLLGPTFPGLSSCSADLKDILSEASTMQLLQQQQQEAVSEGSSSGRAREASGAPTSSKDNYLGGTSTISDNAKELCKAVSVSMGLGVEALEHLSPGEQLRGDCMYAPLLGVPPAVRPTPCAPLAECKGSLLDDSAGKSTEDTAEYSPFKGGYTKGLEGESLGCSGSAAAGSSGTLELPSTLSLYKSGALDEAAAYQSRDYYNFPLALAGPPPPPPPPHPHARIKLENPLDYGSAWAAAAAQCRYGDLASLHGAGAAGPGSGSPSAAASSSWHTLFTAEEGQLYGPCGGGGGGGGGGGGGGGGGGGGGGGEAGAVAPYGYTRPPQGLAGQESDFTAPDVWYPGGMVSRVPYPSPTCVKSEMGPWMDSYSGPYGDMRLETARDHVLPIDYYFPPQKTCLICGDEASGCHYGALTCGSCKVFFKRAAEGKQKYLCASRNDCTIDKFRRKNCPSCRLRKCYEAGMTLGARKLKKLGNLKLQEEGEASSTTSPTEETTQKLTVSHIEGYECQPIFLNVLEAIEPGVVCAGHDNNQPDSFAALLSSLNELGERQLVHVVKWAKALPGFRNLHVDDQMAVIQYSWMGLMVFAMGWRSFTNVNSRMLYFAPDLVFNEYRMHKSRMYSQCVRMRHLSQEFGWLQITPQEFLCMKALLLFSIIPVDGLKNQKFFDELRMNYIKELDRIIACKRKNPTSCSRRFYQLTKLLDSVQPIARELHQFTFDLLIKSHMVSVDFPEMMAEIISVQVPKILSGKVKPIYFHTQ
In short: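 Stimulation of an AR-responsive β-lactamase reporter in GripTite HEK293 cells was measured after 16 h compound exposure at 37 °C, via CCF4 fluorescence after 2 h RT. EC50 from Hill fits, normalized to R1881 at 30 nM.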

[13] = target: Androgen receptor (Homo sapiens) (UniProt P10275); assay: qHTS assay for small molecule antagonists of androgen receptor signaling (AID 588516; active = well fitted curve in the direction sought with a large enough effect in the signal ratio, with a control signal flat, not every such curve was filed as active; the % refers to the signal ratio)
In short: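 AR-UAS-bla GripTite HEK 293 cells (2000/well) treated with compound titrations plus 10 nM R1881 for 16 h at 37C. Beta-lactamase read by CCF4 FRET (460/530 nm); IC50 from Hill fits, normalized to R1881 and DMSO control wells.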

[14] = qHTS assay for small molecule antagonists of peroxisome proliferator-activated receptor delta signaling (AID 588535; active = well fitted inhibition curve with a large enough effect in the signal ratio, with a control signal flat, not every such curve was filed as active; the % refers to the signal ratio;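 for max response: cells co-treated with a PPAR-delta agonist as stimulator during compound exposure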); settings: HEK293T PPARd-UAS-bla, beta-lactamase FRET ratio, 18 h; 460 nm channel
In short: (§1)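 Beta-lactamase reporter read-out (405 nm excitation, 460/530 nm emission) after CCF4 loading for 2 hrs at RT. HEK293T PPAR-delta-UAS-bla cells, 2% charcoal/dextran FBS, compounds for 18 hrs at 37 C. Hill fit gave IC50 and efficacy.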

[15] = target: Peroxisome proliferator-activated receptor delta (Homo sapiens) (UniProt Q03181); assay: as above
Chain of Peroxisome proliferator-activated receptor delta (Homo sapiens) (Q03181 whole entry, looked up): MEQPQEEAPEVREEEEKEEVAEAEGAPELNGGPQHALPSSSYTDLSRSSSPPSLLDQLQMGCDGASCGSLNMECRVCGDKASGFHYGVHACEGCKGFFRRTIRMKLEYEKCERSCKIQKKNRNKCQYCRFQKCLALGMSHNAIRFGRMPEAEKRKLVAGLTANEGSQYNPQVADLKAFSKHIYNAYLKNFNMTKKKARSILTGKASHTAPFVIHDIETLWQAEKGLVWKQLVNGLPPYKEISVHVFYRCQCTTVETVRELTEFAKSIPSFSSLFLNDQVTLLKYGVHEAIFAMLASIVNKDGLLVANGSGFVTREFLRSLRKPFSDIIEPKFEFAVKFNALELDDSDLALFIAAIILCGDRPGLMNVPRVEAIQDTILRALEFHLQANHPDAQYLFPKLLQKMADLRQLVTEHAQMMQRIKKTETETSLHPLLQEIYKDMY
In short: as §1

[16] = target: Peroxisome proliferator-activated receptor gamma (Homo sapiens) (UniProt P37231); assay: qHTS assay for small molecule agonists of peroxisome proliferator-activated receptor gamma signaling (AID 588536; active = well fitted curve in the direction sought with a large enough effect in the signal ratio, with a control signal flat, not every such curve was filed as active; the % refers to the signal ratio)
Chain of Peroxisome proliferator-activated receptor gamma (Homo sapiens) (P37231 whole entry, looked up): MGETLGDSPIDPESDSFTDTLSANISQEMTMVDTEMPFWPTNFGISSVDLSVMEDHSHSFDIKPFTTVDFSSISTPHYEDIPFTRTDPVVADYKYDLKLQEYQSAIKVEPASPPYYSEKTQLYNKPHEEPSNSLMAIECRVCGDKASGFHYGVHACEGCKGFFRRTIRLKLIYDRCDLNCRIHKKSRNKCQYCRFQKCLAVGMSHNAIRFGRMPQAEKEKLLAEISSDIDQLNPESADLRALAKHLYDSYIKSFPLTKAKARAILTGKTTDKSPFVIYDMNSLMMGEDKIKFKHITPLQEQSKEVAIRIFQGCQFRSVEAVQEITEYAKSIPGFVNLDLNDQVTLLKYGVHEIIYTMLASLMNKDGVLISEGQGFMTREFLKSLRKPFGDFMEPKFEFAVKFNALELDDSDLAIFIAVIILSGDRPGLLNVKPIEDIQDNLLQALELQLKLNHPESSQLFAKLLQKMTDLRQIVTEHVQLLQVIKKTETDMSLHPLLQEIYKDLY
In short: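 Beta-lactamase reporter read-out: CCF4 fluorescence (ex 405, em 460/530 nm) after 2 h at RT. HEK293 GeneBLAzer cells were treated for 16 h at 37 C. Hill fits gave EC50 and efficacy versus 2 uM rosiglitazone (100%) and DMSO (0%).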

[17] = target: Peroxisome proliferator-activated receptor gamma (Homo sapiens) (UniProt P37231); assay: qHTS assay for small molecule antagonists of peroxisome proliferator-activated receptor gamma signaling (AID 588537; active = well fitted inhibition curve with a large enough effect in the signal ratio, with a control signal flat, not every such curve was filed as active; the % refers to the signal ratio;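 note: reporter cells co-stimulated with 50 nM rosiglitazone agonist during compound treatment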)
In short: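 Read-out: CCF4 fluorescence (ex 405, em 460/530 nm) after 2 h at RT. Cells were HEK293 carrying a UAS-bla reporter and treated 16 h at 37 C with compound plus rosiglitazone (50 nM final). Normalized to rosiglitazone and DMSO.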

[18] = target: Estrogen receptor (Homo sapiens) (UniProt P03372); assay: qHTS assay for small molecule antagonists of estrogen receptor alpha signaling (AID 588513; active = well fitted curve in the direction sought with a large enough effect in the signal ratio, with a control signal flat, not every such curve was filed as active; the % refers to the signal ratio)
Chain of Estrogen receptor (Homo sapiens) (P03372 whole entry, looked up): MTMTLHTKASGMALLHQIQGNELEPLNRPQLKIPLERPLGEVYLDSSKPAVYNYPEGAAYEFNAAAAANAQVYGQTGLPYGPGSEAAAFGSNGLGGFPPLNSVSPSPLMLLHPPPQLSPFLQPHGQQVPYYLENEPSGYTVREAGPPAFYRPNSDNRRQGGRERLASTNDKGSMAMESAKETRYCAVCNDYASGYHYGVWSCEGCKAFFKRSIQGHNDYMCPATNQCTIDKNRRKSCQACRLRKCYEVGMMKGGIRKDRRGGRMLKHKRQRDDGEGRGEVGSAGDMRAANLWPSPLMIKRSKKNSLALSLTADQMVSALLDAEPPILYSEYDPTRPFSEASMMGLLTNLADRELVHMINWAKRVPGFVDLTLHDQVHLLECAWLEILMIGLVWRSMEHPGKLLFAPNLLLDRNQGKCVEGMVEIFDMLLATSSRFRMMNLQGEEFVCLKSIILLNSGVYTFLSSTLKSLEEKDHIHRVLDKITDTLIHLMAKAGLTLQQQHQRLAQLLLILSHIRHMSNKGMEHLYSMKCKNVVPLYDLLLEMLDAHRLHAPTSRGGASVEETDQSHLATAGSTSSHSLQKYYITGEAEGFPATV
In short: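 ER-alpha-UAS-bla GripTite HEK 293 cells in 2% charcoal/dextran-treated FBS medium; compounds titrated (1:2, duplicate), then stimulated with 0.5 nM 17-beta-estradiol for 18 h at 37C. CCF4 beta-lactamase fluorescence; Hill-fit IC50 and efficacy.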

[19] = target: Estrogen receptor (Homo sapiens) (UniProt P03372); assay: qHTS assay for small molecule agonists of estrogen receptor alpha signaling (AID 588514; calls by dose curve; note: nearly all actives have a fitted effect of over 70% in size)
In short: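 Read-out: CCF4 fluorescence from a beta-lactamase reporter in ER-alpha-UAS-bla HEK 293 cells after 18 hrs of compound exposure at 37 C. Normalized to 20 nM 17-beta-estradiol (100%) and DMSO (0%).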

## O=c1c(O)c(-c2cc(O)c(O)c(O)c2)oc2cc(O)cc(O)c12
[1]
  outcome: inactive
[2]
  outcome: inactive
[3]
  Potency: inactive
[4]
  Potency: inactive
[5]
  outcome: inactive

## Nc1nc(N)c(N=O)c(OCC2CCCCC2)n1
[1]
  outcome: inactive
[6]
  outcome: inactive

## CCOC(=O)C(C)Oc1cccc2c(=O)n(CC(=O)Nc3ccc4c(c3)OCCO4)ccc12 (stereo unspecified)
[1]
  outcome: inactive
[7]
  outcome: inactive

## O=C1c2ccccc2-c2n[nH]c3cccc1c23
[5]
  outcome: inactive

## O=C(NCCO[N+](=O)[O-])c1cccnc1
[8]
  Potency: inactive
[5]
  outcome: inactive

## CN(c1nccc(=O)[nH]1)C1CCN(c2nc3ccccc3n2Cc2ccc(F)cc2)CC1
[8]
  Potency: inactive

## Nc1nc(Cl)nc2c1ncn2[C@H]1C[C@H](O)[C@@H](CO)O1
[8]
  Potency: inactive
[9]
  outcome: inactive
[10]
  activation: -6.36% (inactive)
[11]
  outcome: inactive

## COc1cc(OC)c(C(=O)CCCN2CCCC2)c(OC)c1
[8]
  Potency: inactive
[12]
  activation: 8.09% (inactive)
[13]
  outcome: inactive
[10]
  activation: 4.51% (inactive)
[11]
  outcome: inactive
[14]
  max response: 15.9%
[15]
  outcome: inactive
[16]
  outcome: inactive
[17]
  Potency: inactive

## CN(C)CCc1c[nH]c2ccc(Cn3cncn3)cc12
[8]
  Potency: inactive

## COCCCOc1ccnc(CS(=O)c2nc3ccccc3[nH]2)c1C (stereo unspecified)
[8]
  Potency: inactive

## c1ccc2[nH]c(-c3cscn3)nc2c1
[8]
  Potency: inactive
[18]
  outcome: inactive
[19]
  outcome: inactive
[12]
  activation: 7.31% (inactive) and -15.4% (inactive)
[9]
  outcome: inactive
[10]
  activation: -3.88% (inactive) and -4.87% (inactive)
[11]
  outcome: inactive
[14]
  max response: -13.4%
[15]
  outcome: inactive
[16]
  outcome: inactive
[17]
  Potency: inactive

## C[Se]CCC(N)C(=O)O (stereo unspecified)
[8]
  Potency: inactive

## CC(=O)Nc1ccc(O)cc1
[5]
  outcome: inactive

## CCC(C)(Oc1ccc(C2(c3ccc(OC(C)(CC)C(=O)O)cc3)CCCCC2)cc1)C(=O)O (stereo unspecified)
[8]
  Potency: inactive

## CCCCc1ccc2nc(NC(=O)OC)[nH]c2c1
[8]
  Potency: inactive

## CCCCC(CC)COC(=O)C(C#N)=C(c1ccccc1)c1ccccc1 (stereo unspecified)
[10]
  activation: -1.93% (inactive)
[14]
  max response: -3.97%
[15]
  outcome: inactive

## COc1c2occc2cc2ccc(=O)oc12
[8]
  Potency: inactive
[5]
  outcome: inactive
[9]
  outcome: inactive
[10]
  activation: 1.93% (inactive) and -3.63% (inactive)
[11]
  outcome: inactive
[14]
  max response: 59.3%
[15]
  outcome: inactive

## COC(=O)[C@H](Cc1ccccc1)NC(=O)[C@@H](N)CC(=O)O (H-Asp-Phe-OMe)
[8]
  Potency: inactive
[18]
  outcome: inactive
[19]
  outcome: inactive
[9]
  outcome: inactive
[10]
  activation: -0.956% (inactive) and -8.82% (inactive)
[11]
  outcome: inactive
[14]
  max response: -1.9% and 6.72%
[15]
  outcome: inactive
[16]
  outcome: inactive
[17]
  Potency: inactive

## COC(=O)C1=C(C)NC(C)=C(C(=O)OC(C)C)C1c1cccc2nonc12 (stereo unspecified)
[5]
  outcome: inactive

## CN(C)c1ccc2nc3ccc(=[N+](C)C)cc-3sc2c1
[19]
  outcome: inactive
[11]
  outcome: inactive
[16]
  outcome: inactive

## CCN(CCO)CCCC(C)Nc1ccnc2cc(Cl)ccc12 (stereo unspecified)
[8]
  Potency: inactive

## C=CCc1cc(OC)c(O)c(C(=O)NCCO)c1
[8]
  Potency: inactive

## CCC[C@@H]1C[C@@H](C(=O)N[C@@H]([C@H]2O[C@H](SC)[C@H](O)[C@@H](O)[C@H]2O)[C@@H](C)O)N(C)C1
[8]
  Potency: inactive

## NS(=O)(=O)c1cc(C(=O)O)c(NCc2ccco2)cc1Cl
[8]
  Potency: inactive
[18]
  outcome: inactive
[19]
  outcome: inactive
[14]
  max response: -4.16% and 9.44%
[15]
  outcome: inactive
[16]
  outcome: inactive
[17]
  Potency: inactive

## CCCc1cc(=O)[nH]c(=S)[nH]1
[8]
  Potency: inactive
[18]
  outcome: inactive
[19]
  outcome: inactive
[14]
  max response: 15.2% and -59%
[15]
  outcome: inactive
[16]
  outcome: inactive
[17]
  Potency: inactive

## CCN(CC)CCOc1ccc(Cc2ccccc2)cc1
[8]
  Potency: inactive
[5]
  outcome: inactive
